Reference: ChEMBL document CHEMBL3988442, “University of Dundee, Small-Polar-MMV Screening Library” (2021)
Hit rate of the full screen: of about 67,000 compounds, about 300 (0.45%) showed an effect of 50% or more. The full list was thinned out, with strong results kept by preference.

The molecules below were run against Polyketide synthase Pks13 (Mycobacterium tuberculosis (strain ATCC 25618 / H37Rv)) (UniProt I6X8D2) (assay: Mycobacterium tuberculosis Polyketide synthase 13 Thioesterase (PKS13)). Details: 30 µM.
Chain of Polyketide synthase Pks13 (Mycobacterium tuberculosis (strain ATCC 25618 / H37Rv)) (I6X8D2 whole entry): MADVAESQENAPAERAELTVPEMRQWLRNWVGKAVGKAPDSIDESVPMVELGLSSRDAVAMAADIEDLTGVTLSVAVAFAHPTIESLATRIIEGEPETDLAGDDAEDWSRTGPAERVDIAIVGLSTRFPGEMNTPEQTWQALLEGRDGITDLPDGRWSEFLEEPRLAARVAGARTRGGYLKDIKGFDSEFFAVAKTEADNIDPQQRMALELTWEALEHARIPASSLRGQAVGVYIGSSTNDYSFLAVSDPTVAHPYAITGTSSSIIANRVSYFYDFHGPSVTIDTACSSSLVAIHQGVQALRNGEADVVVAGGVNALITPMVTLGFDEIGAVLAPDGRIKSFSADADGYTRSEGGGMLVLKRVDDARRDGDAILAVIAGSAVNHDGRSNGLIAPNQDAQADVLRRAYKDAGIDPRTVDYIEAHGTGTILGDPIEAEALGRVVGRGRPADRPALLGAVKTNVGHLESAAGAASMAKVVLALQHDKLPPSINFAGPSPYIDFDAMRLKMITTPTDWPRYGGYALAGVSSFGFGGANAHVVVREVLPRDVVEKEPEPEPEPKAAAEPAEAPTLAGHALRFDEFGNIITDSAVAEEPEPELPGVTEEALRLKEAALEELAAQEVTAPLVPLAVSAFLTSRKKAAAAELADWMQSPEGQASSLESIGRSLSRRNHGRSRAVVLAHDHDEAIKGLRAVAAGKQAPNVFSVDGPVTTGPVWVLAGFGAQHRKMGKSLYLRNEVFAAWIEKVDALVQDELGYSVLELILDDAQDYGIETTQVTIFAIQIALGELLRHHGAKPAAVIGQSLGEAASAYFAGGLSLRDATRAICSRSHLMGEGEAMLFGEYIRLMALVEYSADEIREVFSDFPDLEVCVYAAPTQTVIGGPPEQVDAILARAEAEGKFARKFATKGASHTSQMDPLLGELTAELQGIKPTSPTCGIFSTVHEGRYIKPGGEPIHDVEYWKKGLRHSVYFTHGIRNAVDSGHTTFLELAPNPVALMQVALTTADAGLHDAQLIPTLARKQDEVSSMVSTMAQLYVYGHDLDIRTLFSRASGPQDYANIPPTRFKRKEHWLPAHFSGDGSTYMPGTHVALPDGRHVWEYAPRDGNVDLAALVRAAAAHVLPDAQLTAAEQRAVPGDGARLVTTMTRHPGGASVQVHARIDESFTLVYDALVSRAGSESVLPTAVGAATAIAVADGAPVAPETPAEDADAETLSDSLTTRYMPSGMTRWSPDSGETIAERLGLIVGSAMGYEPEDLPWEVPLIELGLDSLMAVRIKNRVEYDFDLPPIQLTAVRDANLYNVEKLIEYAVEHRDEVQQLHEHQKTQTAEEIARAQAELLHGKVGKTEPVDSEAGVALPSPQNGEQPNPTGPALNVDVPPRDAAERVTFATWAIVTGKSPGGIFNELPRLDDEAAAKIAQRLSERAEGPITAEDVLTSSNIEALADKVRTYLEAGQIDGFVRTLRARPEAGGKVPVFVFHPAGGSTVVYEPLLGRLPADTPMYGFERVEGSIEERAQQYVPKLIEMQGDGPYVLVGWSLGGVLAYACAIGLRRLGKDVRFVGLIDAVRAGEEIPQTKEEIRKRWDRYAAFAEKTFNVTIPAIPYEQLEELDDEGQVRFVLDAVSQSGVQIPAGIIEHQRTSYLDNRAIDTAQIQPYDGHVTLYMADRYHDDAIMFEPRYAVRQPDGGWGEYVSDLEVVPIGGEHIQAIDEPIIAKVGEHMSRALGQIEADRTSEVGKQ
Assay type: functional
Design: scale not given: in the data most compounds retested in dose-response had high values

Q: For `CNC(=O)N1C[C@H]2CC[C@@]3(N=C(c4ccccc4)NC3=O)[C@H]2C1`, which Percent Effect is on record?
A: -17.2%

Q: Which Percent Effect does the source give for `CCN1CC(C(=O)N2CCN(c3nsc4ccccc34)CC2)CCC1=O` (centres undefined) here?
A: 105%

Q: For `O=C(NCC1CC1)[C@@H]1CCO[C@@H]2CCN(Cc3ccc(F)cc3)C[C@H]21`, which Percent Effect is on record?
A: -0.289%

Q: Which Percent Effect does the source give for `CCc1ncc2c(n1)CN(CC1CCCCO1)CC2` (centres undefined) here?
A: 78.1%

Q: With `CC(=O)c1ccc(N2CCC(CO)(CCOc3ccccc3)CC2)nc1` as the molecule, how does the Percent Effect read?
A: 8.13%

Q: How did the Percent Effect turn out when `CNS(=O)(=O)c1csc(C(=O)N(C)Cc2sccc2C)c1` was run?
A: -17.6%

Q: How did the Percent Effect turn out when `CCc1nc2n(n1)CC(NCc1cnc(-c3ccccc3)nc1)CC2` (centres undefined) was run?
A: -15%

Q: `Cc1ccc(OCc2occc2C(=O)N2C[C@@H]3[C@@H](CN(C)C)[C@@H]3C2)cc1` was tested. Which Percent Effect did it give?
A: -36.4%

Q: Which Percent Effect does the source give for `CC(=O)N1[C@@H](C(=O)NCC2CC2)C[C@@H]2CN(Cc3ccco3)C[C@@H]21` here?
A: -5.84%

Q: How did the Percent Effect turn out when `Cc1cnc(C(=O)N2C[C@H]3CN(Cc4cccnc4)C[C@H]3C2)cn1` was run?
A: -17.6%

Q: How did the Percent Effect turn out when `Cc1ccc(N2CC[C@H]3O[C@@H](C(=O)N4CCCCO4)CC[C@H]32)nn1` was run?
A: 14.6%

Q: With `CC(C)=CCN1C[C@H]2CC[C@@H]1CN(S(=O)(=O)c1cccnc1)C2` as the molecule, how does the Percent Effect read?
A: 7.63%

Q: For `C[C@@H]1C[C@@H]2CCN(C(=O)c3ccncn3)C[C@H]2O1`, which Percent Effect is on record?
A: -3.96%

Q: For `COc1cnc(N2CC(N3CCOCC3)C2)nc1-c1ccnn1C`, which Percent Effect is on record?
A: 54.8%

Q: With `Cc1noc([C@]23COC[C@H]2CN(C(=O)COC2CCCC2)C3)n1` as the molecule, how does the Percent Effect read?
A: -5.31%

Q: How did the Percent Effect turn out when `Cc1cc(-c2cnc(NC3CCCC3)nc2-c2ccco2)on1` was run?
A: 27.1%

Q: `CCN(CC)C(=O)CCNc1cncc(-n2nc(C)cc2C)n1` was tested. Which Percent Effect did it give?
A: 10.2%

Q: How did the Percent Effect turn out when `COc1ccc(-n2nnnc2C(C)(C)Nc2ccc(C)cc2C)cc1` was run?
A: -14.4%

Q: For `O=C(N[C@@H]1CN(c2ncccn2)C[C@@H]2CCCO[C@@H]21)c1cnccn1`, which Percent Effect is on record?
A: -18%

Q: With `CN(C)[C@@H]1CN(C(=O)Cc2cccs2)[C@@H]2CCCO[C@H]12` as the molecule, how does the Percent Effect read?
A: -8.31%

Q: `CCN(Cc1nc2c(cnn2C)c(=O)[nH]1)c1ccc(F)cc1` was tested. Which Percent Effect did it give?
A: -7.87%

Q: How did the Percent Effect turn out when `O=C(CC1CC1)N[C@@H]1CN(Cc2nccs2)C[C@@H]2CCCO[C@@H]21` was run?
A: -33.5%

Q: For `Cc1cccc(-n2nnnc2C(C)(C)Nc2ccccc2C)c1`, which Percent Effect is on record?
A: 71.2%

Q: Which Percent Effect does the source give for `CS(=O)(=O)NCc1cc(-c2cc(F)cc(F)c2)nc(N2CCOCC2)n1` here?
A: 22.5%

Q: `CCS(=O)(=O)CCN1CCC(N(C)Cc2noc(C(C)C)n2)C1` (centres undefined) was tested. Which Percent Effect did it give?
A: -4.58%

Q: For `N#Cc1cccc(N2CCC3(CC2)Nc2ccccc2NC3=O)n1`, which Percent Effect is on record?
A: -22.8%

Q: How did the Percent Effect turn out when `CN(C)c1ncnc2c1CCN(C(=O)c1cccnc1)CC2` was run?
A: 61.9%

Q: `CN(C)C(=O)COC[C@@H]1CC[C@H]2[C@H](CCN2c2ncccn2)O1` was tested. Which Percent Effect did it give?
A: -0.596%

Q: `COc1ccccc1CN1C(=O)O[C@@H]2CN(c3ccccn3)C[C@@H]21` was tested. Which Percent Effect did it give?
A: 4.73%

Q: With `Cc1n[nH]c(C)c1CCN(C)c1ccc(-c2nc(C3CC3)no2)cn1` as the molecule, how does the Percent Effect read?
A: 62.8%

Q: Which Percent Effect does the source give for `CC(=O)N1CCCC1c1cccc(Cc2ccccc2F)n1` (centres undefined) here?
A: -41.9%

Q: `CNC(=O)N1CCc2cc(C(=O)NCC3CC3)c(NC(C)C)nc2CC1` was tested. Which Percent Effect did it give?
A: 51.5%

Q: How did the Percent Effect turn out when `COc1ccsc1C(=O)Nc1cc(Cl)c(=O)n(C)c1` was run?
A: -16.3%

Q: How did the Percent Effect turn out when `CN(C)C(=O)N[C@@H]1CN(C2CCOCC2)[C@@H]2CCCO[C@@H]21` was run?
A: -25.3%

Q: How did the Percent Effect turn out when `Cc1ccc(S(=O)(=O)N2CC[C@H]3CO[C@H](CN(C)C)[C@H]3C2)cc1` was run?
A: -8.17%

Q: For `Cc1cc(CNC(=O)[C@H]2CCCCN2C(=O)OC(C)(C)C)on1`, which Percent Effect is on record?
A: -8.92%

Q: `COCCc1noc(-c2cn(Cc3ccc(OC)cc3)nn2)n1` was tested. Which Percent Effect did it give?
A: -2.84%

Q: How did the Percent Effect turn out when `COC[C@H]1CC[C@H]2[C@H](CCN2S(=O)(=O)c2ccccc2)O1` was run?
A: 4.33%

Q: Which Percent Effect does the source give for `O=C(c1ccc(-n2cc(Br)cn2)cc1)N1CCN(c2cnccn2)CC1` here?
A: 81.5%

Q: Which Percent Effect does the source give for `O=C1CC(c2ccc(F)c(F)c2)c2snc(C(=O)O)c2N1` (centres undefined) here?
A: 68.8%

Q: For `O=C1[C@@H]2CN(Cc3cc4ccccc4o3)C[C@]2(C(=O)O)CN1CC1CC1`, which Percent Effect is on record?
A: -17.7%

Q: How did the Percent Effect turn out when `O=C(CSc1nccc(-c2ccc3c(c2)OCO3)n1)N1CCOCC1` was run?
A: 26.7%

Q: `Cc1cc(S(=O)(=O)Nc2cccc(OC(F)F)c2)sc1C(=O)O` was tested. Which Percent Effect did it give?
A: 72.8%

Q: How did the Percent Effect turn out when `Cn1cncc1C(=O)N1C[C@@H]2CCN(c3cnccn3)C[C@@H]2C1` was run?
A: -6.26%

Q: For `CS(=O)(=O)CC(=O)N1C[C@H]2CCC[C@@]2(COCc2ccncc2)C1`, which Percent Effect is on record?
A: -8.5%

Q: How did the Percent Effect turn out when `Cc1n[nH]c(C)c1CNc1ccc(-c2nc(C3CC3)no2)cn1` was run?
A: 3.88%

Q: With `CCC(CC)CN1C[C@@H]2OCCN(Cc3cnn(C)c3)[C@@H]2C1` as the molecule, how does the Percent Effect read?
A: -3.42%

Q: `O=C(CC[C@@H]1CCCN2CCCC[C@H]12)NCCc1nc(O)cc(O)n1` was tested. Which Percent Effect did it give?
A: -3.34%

Q: `N#Cc1ccc(C(=O)O)nc1/C=C/c1cccc(F)c1` was tested. Which Percent Effect did it give?
A: -26.4%

Q: For `CCS(=O)(=O)N1C[C@H]2CC[C@](O)(c3ccc(C)cc3)[C@H]2C1`, which Percent Effect is on record?
A: 8.05%

Q: How did the Percent Effect turn out when `O=C(c1cccs1)N1C[C@@H]2OCCN(CC3CCCO3)[C@@H]2C1` (some centres undefined) was run?
A: 8.57%

Q: For `CCN(CC)c1nc2sc(C(=O)NC(C)(C)C(=O)OC)cc2s1`, which Percent Effect is on record?
A: 39.6%

Q: For `CN(C)C(=O)CN1C[C@@H]2CC[C@H](C1)N(C(=O)Cc1ccccc1Cl)C2`, which Percent Effect is on record?
A: -15.3%

Q: For `Cc1nc(-c2ccc(Cl)s2)sc1C(=O)O`, which Percent Effect is on record?
A: 11.9%
